Results on three molecules are retold here after PubChem BioAssay AID2803 (The Scripps Research Institute Molecular Screening Center, 2010).

Each structure is given as a SMILES string. The campaign covered roughly 2,000 compounds. About 1,300 (65%) were called active. The set was probably picked from earlier hits. The list is a sample of the results. Unmarked numbers belong to inactive results. Cut-off read from the data, not from the text of the source: active = inhibition above about 43%; inactive = the rest.

The inhibition is the relative decrease from the control value, in per cent.

The target of the test is Prolyl endopeptidase-like (Homo sapiens) (UniProt Q4J6C6). Description: human PREPL enzyme inhibitors, confirmation, biochemical, fluorescence polarization (AID 2803).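 Note: 0% = protein with DMSO and 100% = wells lacking protein.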 The note with it: recombinant PREPL, fluorescence polarization activity probe; at 5.96 µM; hits give high values. (In general: Fluorescence polarisation rises when a labelled molecule tumbles more slowly, as on binding a larger partner.)
Sequence of Prolyl endopeptidase-like (Homo sapiens) (Q4J6C6 whole entry, looked up): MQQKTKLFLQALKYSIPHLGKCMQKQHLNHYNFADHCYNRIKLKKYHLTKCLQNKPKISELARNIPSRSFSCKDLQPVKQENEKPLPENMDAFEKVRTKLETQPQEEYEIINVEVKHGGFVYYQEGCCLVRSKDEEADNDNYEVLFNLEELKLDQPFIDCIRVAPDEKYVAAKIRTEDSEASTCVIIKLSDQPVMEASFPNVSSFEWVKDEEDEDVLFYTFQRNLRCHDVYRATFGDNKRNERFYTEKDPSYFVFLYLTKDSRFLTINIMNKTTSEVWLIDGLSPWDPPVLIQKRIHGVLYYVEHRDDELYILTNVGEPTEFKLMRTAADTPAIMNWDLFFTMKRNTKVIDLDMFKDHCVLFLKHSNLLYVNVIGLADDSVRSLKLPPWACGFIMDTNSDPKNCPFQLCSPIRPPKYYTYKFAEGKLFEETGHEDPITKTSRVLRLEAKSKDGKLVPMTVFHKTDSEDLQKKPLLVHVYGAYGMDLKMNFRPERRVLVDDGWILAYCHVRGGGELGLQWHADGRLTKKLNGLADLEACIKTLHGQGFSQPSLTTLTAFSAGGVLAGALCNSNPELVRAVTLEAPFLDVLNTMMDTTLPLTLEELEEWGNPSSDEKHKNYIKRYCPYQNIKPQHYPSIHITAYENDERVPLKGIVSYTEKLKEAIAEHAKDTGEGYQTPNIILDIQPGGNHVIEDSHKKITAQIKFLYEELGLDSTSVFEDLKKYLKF
`CCOc1cccc(=NC2CCCCC2)c2c(C)[nH]c(C)c12`: the inhibition is 54.4% (active).
For the molecule `COc1ccc2[nH]c3c(c2c1)CCN[C@H]3C`, the inhibition is 23.7%.
Then `O=C(NCC(c1cccnc1)N1CCN(c2ccccc2)CC1)Oc1ccccc1` (stereo not drawn), with 39.3%.
